CBX7 inh – CBX7 inhibition, primary AlphaScreen | 1.1% of 66,000 active | normalised signal (fraction of DMSO) (concentration not given with the values) | O95931 | AlphaScreen His6-CBX7 / biotin-H3K27me3 peptide binding; stronger effect = lower value | AID 1224903; in the data active means normalised signal below about 0.5
Target sequence (O95931 whole entry, looked up): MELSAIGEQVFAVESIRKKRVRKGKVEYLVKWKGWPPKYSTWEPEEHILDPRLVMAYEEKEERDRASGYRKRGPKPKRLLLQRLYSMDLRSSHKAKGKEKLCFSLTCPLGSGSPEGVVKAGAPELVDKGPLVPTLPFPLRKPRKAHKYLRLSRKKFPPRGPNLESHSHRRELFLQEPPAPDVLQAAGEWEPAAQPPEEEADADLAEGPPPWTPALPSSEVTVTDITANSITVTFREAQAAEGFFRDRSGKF
Hits are given with their value. This is one part of a sample in which hits are shown more often than they occur.

How did COCCCNC(=O)Cn1ncc2c1-c1cc(C)ccc1OC2 do in these assays?
CBX7 inh: inactive

How did COc1cccc(-n2ccnc2SCC(=O)Nc2cc(OC)ccc2OC)c1 do in these assays?
CBX7 inh: inactive

What do the screens show for `CCOC(=O)c1ccc(NC(=O)CSc2nnc(-c3cccnc3)o2)cc1`?
CBX7 inh: inactive

Results for Clc1ccccc1Cc1noc(/C=C/c2ccc(Br)cc2)n1 ?
CBX7 inh: inactive

How did O=C(CCc1nc(-c2ccccc2F)no1)NCc1cccnc1 do in these assays?
CBX7 inh: inactive

What do the screens show for `Cc1cccc(CCNC(=O)Cn2nc(Cc3ccncc3)c3ccccc3c2=O)c1`?
CBX7 inh: inactive

What do the screens show for `COc1ccc(NC2c3ccccc3C(=O)N2Cc2ccccc2Cl)cc1` (configuration not stated)?
CBX7 inh: inactive

Results for Cc1[nH]c2ccc(OCc3ccccc3)cc2c1CCNC(=O)COc1ccc(F)cc1F ?
CBX7 inh: inactive

Results for COc1ccc(-c2nc(-c3ccccc3)c(-c3ccc(Sc4ccccc4)cc3)[nH]2)cc1 ?
CBX7 inh: inactive

Results for CCc1nnc(NC(=O)c2ccc(S(=O)(=O)N3CCCC(C)C3)cc2)o1 (configuration not stated) ?
CBX7 inh: inactive

What do the screens show for `CCN(CCCNC(=O)c1cc(-c2ccncc2)nc2ccccc12)c1ccccc1`?
CBX7 inh: 0.31

Results for CCCCn1cnc2cc(NCc3ccccc3Cl)ccc21 ?
CBX7 inh: 0.225

What do the screens show for `COc1ccccc1OCCCCCCc1c(C)n[nH]c1C`?
CBX7 inh: 0.498

How did CCCCN(C)CCCNC(=O)CN1C(=O)CC(C)(C)S(=O)(=O)c2ccccc21 do in these assays?
CBX7 inh: inactive

What do the screens show for `O=C(Nc1nc(-c2ccccn2)cs1)c1ccc(S(=O)(=O)N2CCCc3ccccc32)cc1`?
CBX7 inh: inactive

What do the screens show for `Cc1ccc(CN2C(=O)C(O)(CC(=O)c3cccnc3)c3cc(Cl)ccc32)cc1` (configuration not stated)?
CBX7 inh: inactive

Results for CN(C1CCCCC1)S(=O)(=O)c1ccc(C(=O)Nc2nnc(C3CC3)o2)cc1 ?
CBX7 inh: 0.028

How did COc1cc(S(=O)(=O)NCCc2c(C)[nH]c3ccc(Br)cc23)c(C)cc1C do in these assays?
CBX7 inh: inactive

Results for Oc1ccc(-c2nc(-c3ccccc3)c(-c3ccc(Oc4ccccc4)cc3)[nH]2)cc1O ?
CBX7 inh: 0.446

What do the screens show for `CSc1cccc(NC(=O)CCc2nc(-c3ccc(C)cc3)no2)c1`?
CBX7 inh: inactive

Results for COc1ccc(CNc2ccc3c(c2)ncn3-c2ccc(C)cc2)cc1 ?
CBX7 inh: 0.27

Results for COc1ccc(-c2noc(N(C)CC(=O)Nc3ccc(OC)cc3OC)n2)cc1 ?
CBX7 inh: inactive

What do the screens show for `Cc1ccc2nc(-c3ccccn3)c(Nc3ccc4c(c3)OCO4)n2c1`?
CBX7 inh: 0.03

What do the screens show for `CC(C)OCCCNC(=O)CCc1nc(-c2ccccc2F)no1`?
CBX7 inh: inactive

What do the screens show for `CC(C)CN(CC(C)C)S(=O)(=O)c1ccc(C(=O)Nc2nnc(-c3ccc(Cl)s3)o2)cc1`?
CBX7 inh: inactive

How did CCCN1CCCc2cc(CN(CCCN3CCOCC3)C(=O)Nc3ccc(CC)cc3)ccc21 do in these assays?
CBX7 inh: inactive

How did COc1ccccc1CNc1ccc2c(c1)ncn2-c1ccccc1OC do in these assays?
CBX7 inh: inactive

What do the screens show for `COc1ccc(CNc2ccc3c(c2)ncn3C)c(OC)c1`?
CBX7 inh: inactive

What do the screens show for `Cc1ccc2c(c1)Oc1cc([N+](=O)[O-])cc(Oc3ccccc3C)c1C(=O)N2`?
CBX7 inh: 0.049

What do the screens show for `O=C1CC(N2CCN(Cc3ccc4c(c3)OCO4)CC2)C(=O)N1CC(c1ccccc1)c1ccccc1` (configuration not stated)?
CBX7 inh: inactive

Results for CCN1CCCC1CNC(=O)CCCNC(=O)Cn1cnc2sc(C)c(C)c2c1=O (configuration not stated) ?
CBX7 inh: inactive

What do the screens show for `COc1ccc(CN2C(=O)c3cccnc3C2Nc2ccc(Br)c(C)c2)cc1` (configuration not stated)?
CBX7 inh: 0.15

What do the screens show for `CN(C1CCCCC1)S(=O)(=O)c1ccc(C(=O)Nc2nnc(-c3cccs3)o2)cc1`?
CBX7 inh: inactive

What do the screens show for `CCOc1ccccc1C(=O)Nc1c(-c2ccc(OC)cc2)nc2cc(C)ccn12`?
CBX7 inh: inactive

What do the screens show for `COC(=O)c1c[nH]n2c(NC3CCCCCC3)c(-c3ccc(Cl)cc3)nc12`?
CBX7 inh: inactive

Results for CCOc1ccc(C2C(N3C(=O)c4ccccc4C3=O)C(=O)N2c2ccc(Br)c(C)c2)cc1 (configuration not stated) ?
CBX7 inh: inactive

What do the screens show for `COc1ccc(-c2nc(-c3ccccc3)c(-c3ccc(Cl)cc3)[nH]2)cc1`?
CBX7 inh: inactive

Results for COc1ccc(-n2cnc3cc(NCc4ccc(OC)c(OC)c4)ccc32)cc1 ?
CBX7 inh: inactive

What do the screens show for `Cc1nc(C)c(-c2csc(Nc3ccccc3)n2)s1`?
CBX7 inh: 0.48

What do the screens show for `CCC(=O)N1c2ccc(S(=O)(=O)CCC(=O)N3CCc4ccccc43)cc2CC1C` (configuration not stated)?
CBX7 inh: inactive
